Source: PubChem BioAssay (NCI)
About 83,000 compounds went through this panel and 20% of them were active in at least one assay; those are over-represented in the sample as a whole.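 48-hour exposure, single concentration, 96-well plates; percent growth endpoint where 0 means no net growth. Active: below 10.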 Activity calls are given as the source filed them.

What was measured:
Assay in all cases: NCI-60 one-dose screen, 48 h (100 = growth as untreated, 0 = no growth, -100 = all killed)
Details in all cases: 10 µM unless noted
DU-145 prostate = tested on: DU-145 prostate
K-562 leukemia = tested on: K-562 leukemia
MALME-3M melanoma = tested on: MALME-3M melanoma
MDA-MB-231 breast = tested on: MDA-MB-231 breast
RXF 393 renal = tested on: RXF 393 renal
SF-268 CNS = tested on: SF-268 CNS
SF-295 CNS = tested on: SF-295 CNS
SF-539 CNS = tested on: SF-539 CNS
UACC-257 melanoma = tested on: UACC-257 melanoma
M14 melanoma = tested on: M14 melanoma

Measured: growth

COc1ccc(Br)cc1NC(=O)Nc1cccc2c1ccn2Cc1ccnc(N)c1
inactive: DU-145 prostate 58.7% | MALME-3M melanoma 42.1% | RXF 393 renal 16.3% | SF-268 CNS 47.5% | SF-539 CNS 27.5% | UACC-257 melanoma 32.5%
active: K-562 leukemia 4.41% | MDA-MB-231 breast -2.75% | SF-295 CNS -6.47% | M14 melanoma -30.2%

CS(=O)(=O)N1CCc2c(-c3cnc(N)nc3)nc(N3CCOCC3)nc21
active: MALME-3M melanoma -17.6% | RXF 393 renal -36.2% | SF-295 CNS -34.7% | SF-539 CNS -45.1% | UACC-257 melanoma -18%
inactive: DU-145 prostate 13.5% | K-562 leukemia 22.3% | MDA-MB-231 breast 30.4% | SF-268 CNS 14.7% | M14 melanoma 10.4%

O=C(NC[C@H](O)CO)c1ccncc1Nc1ccc(I)cc1F
active: MALME-3M melanoma -7.31% | UACC-257 melanoma -19.2% | M14 melanoma 3.95%
inactive: DU-145 prostate 63.4% | K-562 leukemia 37.2% | MDA-MB-231 breast 29.8% | RXF 393 renal 15.1% | SF-268 CNS 71.3% | SF-295 CNS 67.1% | SF-539 CNS 52.5%

CNC(=O)CN1CCC(Oc2cc3c(Nc4cccc(Cl)c4F)ncnc3cc2OC)CC1
inactive: DU-145 prostate 44.9% | K-562 leukemia 60.9% | MALME-3M melanoma 91.1% | MDA-MB-231 breast 43.6% | RXF 393 renal 24% | SF-268 CNS 51% | SF-295 CNS 76.1% | SF-539 CNS 72.8% | UACC-257 melanoma 74.4% | M14 melanoma 84.1%

CCc1nc(C(N)=O)c(Nc2ccc(N3CCC(N4CCN(C)CC4)CC3)c(OC)c2)nc1NC1CCOCC1
active: RXF 393 renal -92.9% | SF-539 CNS -78.3%
inactive: DU-145 prostate 45.1% | K-562 leukemia 16.1% | MALME-3M melanoma 52.4% | MDA-MB-231 breast 20.3% | SF-268 CNS 38.3% | SF-295 CNS 12.8% | UACC-257 melanoma 40.5% | M14 melanoma 15.2%

COc1cc2c(Oc3ccc(NC(=O)C4(C(=O)Nc5ccc(F)cc5)CC4)cc3F)ccnc2cc1OCCCN1CCOCC1
inactive: DU-145 prostate 16.4% | SF-268 CNS 11.6%
active: K-562 leukemia -12.1% | MALME-3M melanoma -71.6% | MDA-MB-231 breast -60.3% | RXF 393 renal -94.5% | SF-295 CNS -82.9% | SF-539 CNS -90.5% | UACC-257 melanoma -85.3% | M14 melanoma -65.9%

CC(C)(C)OC(=O)N1CCC(O)[C@@H](O[Si](c2ccccc2)(c2ccccc2)C(C)(C)C)[C@H]1/C=C/c1ccccc1 (stereo not given in full)
inactive: DU-145 prostate 57.6% | K-562 leukemia 38.7% | MALME-3M melanoma 47.3% | MDA-MB-231 breast 49.5% | SF-268 CNS 52.5% | SF-295 CNS 36.7% | SF-539 CNS 57.1% | UACC-257 melanoma 40.8% | M14 melanoma 50%
active: RXF 393 renal 6.38%

FC(F)c1nc2ccccc2n1-c1nc(N2CCOCC2)nc(N2CCOCC2)n1
active: DU-145 prostate 6.49% | MALME-3M melanoma -26.7% | RXF 393 renal -44.5% | SF-268 CNS 2.79% | SF-295 CNS -44.6% | SF-539 CNS -45.3% | UACC-257 melanoma -27.3% | M14 melanoma 3%
inactive: K-562 leukemia 13.1% | MDA-MB-231 breast 15.7%

O=[N+]([O-])c1cc(Br)cc2c1[nH]c1ccc(Br)cc12
inactive: DU-145 prostate 77.1% | K-562 leukemia 55.5% | MALME-3M melanoma 66.3% | MDA-MB-231 breast 58.4% | RXF 393 renal 43.6% | SF-268 CNS 73.4% | SF-295 CNS 49.9% | SF-539 CNS 84.6% | UACC-257 melanoma 88.7% | M14 melanoma 70.5%

CO[C@@H](C)Cn1c(=O)n(C)c2cnc3ccc(-c4cncc(C(C)(C)O)c4)cc3c21
active: MALME-3M melanoma -36% | MDA-MB-231 breast 6.56% | RXF 393 renal -47.2% | SF-268 CNS 7.58% | SF-295 CNS -39.6% | SF-539 CNS -39.5% | UACC-257 melanoma -16.6% | M14 melanoma 3.8%
inactive: DU-145 prostate 13% | K-562 leukemia 14.8%

C/C(=C(/c1ccc(Cl)cc1)c1ccc(OCCN2CCCCCC2)cc1)c1ccccc1
inactive: DU-145 prostate 83.5% | K-562 leukemia 22.7% | MALME-3M melanoma 81.7% | MDA-MB-231 breast 86.9% | RXF 393 renal 81.4% | SF-268 CNS 93% | SF-295 CNS 86.4% | SF-539 CNS 72.4% | UACC-257 melanoma 92.2% | M14 melanoma 81.4%

O=C1C=CC2(NN=C(c3ccccc3)N2c2ccc(Cl)cc2)c2cccc(O)c21 (stereo not given)
active: UACC-257 melanoma 5.85%
inactive: DU-145 prostate 51.9% | K-562 leukemia 25.5% | MALME-3M melanoma 38.8% | MDA-MB-231 breast 77.4% | RXF 393 renal 119% | SF-268 CNS 57.3% | SF-295 CNS 27.8% | SF-539 CNS 26.6% | M14 melanoma 28.9%

COc1cc2c(Nc3ccc(Br)cc3F)ncnc2cc1OCC1CCN(C)CC1
active: K-562 leukemia 3.22% | MALME-3M melanoma -52.3% | MDA-MB-231 breast 9.67% | RXF 393 renal -38.2% | SF-539 CNS -58.4% | UACC-257 melanoma -85.9% | M14 melanoma -82.5%
inactive: DU-145 prostate 33% | SF-268 CNS 30.5% | SF-295 CNS 45.8%

COC(=O)[C@H](C)NC(=O)[C@@H](OC)[C@@H]1Cc2cc3cc(OC4CC(OC5CC(O)C(O)C(C)O5)C(O)C(C)O4)c(C)c(O)c3c(O)c2C(=O)[C@H]1OC1CC(OC2CC(OC3CC(C)(O)C(O)C(C)O3)C(O)C(C)O2)C(O)C(C)O1 (stereo not given in full)
active: K-562 leukemia 7.1% | MALME-3M melanoma -49.3% | RXF 393 renal -70.3% | SF-295 CNS 3.96% | SF-539 CNS -33.2% | UACC-257 melanoma -0.386% | M14 melanoma -23.9%
inactive: DU-145 prostate 13.2% | MDA-MB-231 breast 18.4% | SF-268 CNS 14.1%

N#Cc1c(-c2ccc(Cl)cc2)csc1NC(=O)Nc1cccc(C(F)(F)F)c1
inactive: DU-145 prostate 16.9% | MALME-3M melanoma 14.8% | RXF 393 renal 59.5% | SF-268 CNS 27.9% | SF-539 CNS 37.9% | UACC-257 melanoma 27.8% | M14 melanoma 20.4%
active: K-562 leukemia 9.25% | MDA-MB-231 breast -0.969% | SF-295 CNS 3.47%

Cn1cnc2c(F)c(Nc3ccc(Br)cc3F)c(C(=O)NOCCO)cc21
inactive: DU-145 prostate 64.2% | K-562 leukemia 49.4% | MDA-MB-231 breast 34.9% | RXF 393 renal 19.5% | SF-268 CNS 70.8% | SF-295 CNS 76.3% | SF-539 CNS 62.6%
active: MALME-3M melanoma -2.35% | UACC-257 melanoma -25.8% | M14 melanoma 2.5%

Cc1ccccc1N1C(c2ccccc2)=NNC12C=CC(=O)C=C2Cl (stereo not given)
inactive: DU-145 prostate 110% | K-562 leukemia 96.4% | MALME-3M melanoma 98.6% | MDA-MB-231 breast 111% | RXF 393 renal 132% | SF-268 CNS 99.1% | SF-295 CNS 108% | SF-539 CNS 93.4% | UACC-257 melanoma 81.1% | M14 melanoma 105%

CC(C)c1cc(CNc2nc(Nc3cc(C4CC4)[nH]n3)cc(N3CCN(C)CC3)n2)on1
active: DU-145 prostate -15.7% | K-562 leukemia 5.67% | MALME-3M melanoma -42.9% | MDA-MB-231 breast 6.11% | RXF 393 renal -54.1% | SF-268 CNS -3.51% | SF-295 CNS 6.84% | SF-539 CNS -61.8% | UACC-257 melanoma -14.3% | M14 melanoma -37.5%

Cc1ccc(NC(=O)Nc2ccc(Nc3ncnc4sc5c(c34)CCOC5)cc2)cc1Cl
inactive: DU-145 prostate 114% | K-562 leukemia 108% | MALME-3M melanoma 98.2% | MDA-MB-231 breast 88.5% | RXF 393 renal 95.5% | SF-268 CNS 103% | SF-295 CNS 96% | SF-539 CNS 84.4% | UACC-257 melanoma 88.8% | M14 melanoma 99.1%

C=CCCCOC1[C@H](OCc2ccccc2)C(OCc2ccccc2)C(OC)O[C@@H]1CNC(=O)c1cccc(I)c1 (stereo not given in full)
inactive: DU-145 prostate 49.7% | K-562 leukemia 52% | MALME-3M melanoma 80.4% | MDA-MB-231 breast 58% | RXF 393 renal 38.1% | SF-268 CNS 31.3% | SF-295 CNS 35% | SF-539 CNS 31.8% | UACC-257 melanoma 36.8% | M14 melanoma 47.1%

Clc1ccc(Nc2nccc(Nc3ccc4[nH]ncc4c3)n2)cc1
inactive: DU-145 prostate 49.8% | MALME-3M melanoma 87.5% | MDA-MB-231 breast 68.8% | RXF 393 renal 35.1% | SF-268 CNS 60.4% | SF-295 CNS 70.9% | SF-539 CNS 75.8% | UACC-257 melanoma 87.6% | M14 melanoma 43.8%
active: K-562 leukemia -7.92%

COc1cc2nccc(Oc3ccc(NC(=O)C4(C(=O)Nc5ccc(F)cc5)CC4)cc3)c2cc1OC
inactive: DU-145 prostate 27.3% | SF-268 CNS 34%
active: K-562 leukemia 0.49% | MALME-3M melanoma 0.11% | MDA-MB-231 breast 4.99% | RXF 393 renal -25.5% | SF-295 CNS -8.99% | SF-539 CNS -10.2% | UACC-257 melanoma -12.6% | M14 melanoma -11.6%
